# Reference: ChEMBL document CHEMBL5724796, “Tm Shift (DSF) assay results for EUbOPEN Chemogenomics Library” (2024)
# Non-standard residues stand in square brackets, D forms with d. Residues, ends and D or L forms follow the SMILES beside them. *: point of attachment. Benzoyl(4-tBu) = CC(C)(C)c1ccc(C(=O)*)cc1; Lys(Et2) = CCN(CC)CCCC[C@H](N)C(=O)O
# What was measured:
# Settings in all cases: Compound concentration 20.0 uM
# [1] = target: Tyrosine-protein kinase ABL1 (Homo sapiens) (UniProt P00519)
# Tyrosine-protein kinase ABL1 (Homo sapiens), sequence (P00519 whole entry): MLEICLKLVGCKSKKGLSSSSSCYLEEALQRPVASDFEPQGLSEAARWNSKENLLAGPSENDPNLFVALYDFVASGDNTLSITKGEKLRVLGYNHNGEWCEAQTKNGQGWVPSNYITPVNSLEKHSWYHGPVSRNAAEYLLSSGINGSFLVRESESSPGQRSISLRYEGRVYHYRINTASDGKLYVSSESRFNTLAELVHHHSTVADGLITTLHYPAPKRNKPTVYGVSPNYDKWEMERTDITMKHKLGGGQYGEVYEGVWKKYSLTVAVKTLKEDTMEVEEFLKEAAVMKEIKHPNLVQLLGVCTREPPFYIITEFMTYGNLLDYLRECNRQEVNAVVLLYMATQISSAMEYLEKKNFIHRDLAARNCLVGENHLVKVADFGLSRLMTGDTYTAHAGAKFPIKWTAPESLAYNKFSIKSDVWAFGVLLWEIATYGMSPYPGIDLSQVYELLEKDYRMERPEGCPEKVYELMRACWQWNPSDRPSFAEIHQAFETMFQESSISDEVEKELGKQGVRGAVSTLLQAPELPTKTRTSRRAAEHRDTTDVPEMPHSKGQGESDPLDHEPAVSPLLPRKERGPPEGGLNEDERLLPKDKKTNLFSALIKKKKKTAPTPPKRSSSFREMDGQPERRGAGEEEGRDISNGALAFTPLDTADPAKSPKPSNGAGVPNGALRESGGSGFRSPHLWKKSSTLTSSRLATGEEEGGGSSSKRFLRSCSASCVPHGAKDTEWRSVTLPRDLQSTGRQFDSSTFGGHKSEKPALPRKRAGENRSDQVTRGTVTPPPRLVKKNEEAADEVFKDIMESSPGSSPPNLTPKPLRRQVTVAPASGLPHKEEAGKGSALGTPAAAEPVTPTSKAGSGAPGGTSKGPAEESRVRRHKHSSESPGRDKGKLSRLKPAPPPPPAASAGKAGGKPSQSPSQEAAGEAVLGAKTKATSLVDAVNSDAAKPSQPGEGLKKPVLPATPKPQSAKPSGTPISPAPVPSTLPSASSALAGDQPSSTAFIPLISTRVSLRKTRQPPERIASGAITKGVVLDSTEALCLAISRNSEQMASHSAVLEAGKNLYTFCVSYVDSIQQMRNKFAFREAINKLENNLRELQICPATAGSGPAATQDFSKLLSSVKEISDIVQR
# [2] = target: Bromodomain-containing protein 4 (Homo sapiens) (UniProt O60885)
# [3] = target: Cyclin-dependent kinase 2 (Homo sapiens) (UniProt P24941)
# [4] = target: Casein kinase I isoform delta (Homo sapiens) (UniProt P48730)
# Casein kinase I isoform delta (Homo sapiens), sequence (P48730 whole entry, looked up, canonical isoform): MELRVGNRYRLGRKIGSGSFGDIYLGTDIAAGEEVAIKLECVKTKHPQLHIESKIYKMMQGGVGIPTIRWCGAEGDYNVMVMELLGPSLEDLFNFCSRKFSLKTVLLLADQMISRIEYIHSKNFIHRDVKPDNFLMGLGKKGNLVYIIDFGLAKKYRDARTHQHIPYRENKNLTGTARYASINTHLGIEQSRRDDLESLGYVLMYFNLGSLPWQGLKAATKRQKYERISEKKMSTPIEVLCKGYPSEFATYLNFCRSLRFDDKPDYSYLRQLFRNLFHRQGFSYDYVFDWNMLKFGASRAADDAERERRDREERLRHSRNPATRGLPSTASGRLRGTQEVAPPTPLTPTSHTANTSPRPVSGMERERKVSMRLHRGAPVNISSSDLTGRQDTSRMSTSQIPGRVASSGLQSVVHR
# [5] = target: Glycogen synthase kinase-3 beta (Homo sapiens) (UniProt P49841)
# Glycogen synthase kinase-3 beta (Homo sapiens), sequence (P49841 whole entry, looked up): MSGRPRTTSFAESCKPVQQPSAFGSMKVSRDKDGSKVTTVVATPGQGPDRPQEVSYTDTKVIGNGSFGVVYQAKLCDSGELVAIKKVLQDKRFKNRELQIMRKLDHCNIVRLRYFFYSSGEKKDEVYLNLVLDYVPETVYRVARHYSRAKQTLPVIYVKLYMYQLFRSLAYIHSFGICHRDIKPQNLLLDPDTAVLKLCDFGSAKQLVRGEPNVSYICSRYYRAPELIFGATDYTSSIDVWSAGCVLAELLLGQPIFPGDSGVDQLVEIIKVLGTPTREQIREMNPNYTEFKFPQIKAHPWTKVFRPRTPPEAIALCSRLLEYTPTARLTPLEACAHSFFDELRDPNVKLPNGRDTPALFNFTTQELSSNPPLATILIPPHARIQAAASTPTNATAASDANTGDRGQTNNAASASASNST
# [6] = target: Mitogen-activated protein kinase 1 (Homo sapiens) (UniProt P28482)
# Mitogen-activated protein kinase 1 (Homo sapiens), sequence (P28482 whole entry): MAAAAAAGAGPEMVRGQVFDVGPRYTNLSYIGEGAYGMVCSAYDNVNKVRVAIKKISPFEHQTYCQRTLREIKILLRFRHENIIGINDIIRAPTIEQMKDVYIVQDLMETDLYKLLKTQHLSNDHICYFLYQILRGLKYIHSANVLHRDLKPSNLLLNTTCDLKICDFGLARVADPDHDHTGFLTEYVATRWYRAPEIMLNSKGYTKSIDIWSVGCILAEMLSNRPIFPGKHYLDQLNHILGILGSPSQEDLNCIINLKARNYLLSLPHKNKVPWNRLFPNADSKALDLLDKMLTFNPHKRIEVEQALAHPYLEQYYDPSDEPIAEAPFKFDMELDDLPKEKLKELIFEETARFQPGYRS
# [7] = target: T1, Aurora kinase A (Homo sapiens) (UniProt O14965)
# T1 sequence (whole entry): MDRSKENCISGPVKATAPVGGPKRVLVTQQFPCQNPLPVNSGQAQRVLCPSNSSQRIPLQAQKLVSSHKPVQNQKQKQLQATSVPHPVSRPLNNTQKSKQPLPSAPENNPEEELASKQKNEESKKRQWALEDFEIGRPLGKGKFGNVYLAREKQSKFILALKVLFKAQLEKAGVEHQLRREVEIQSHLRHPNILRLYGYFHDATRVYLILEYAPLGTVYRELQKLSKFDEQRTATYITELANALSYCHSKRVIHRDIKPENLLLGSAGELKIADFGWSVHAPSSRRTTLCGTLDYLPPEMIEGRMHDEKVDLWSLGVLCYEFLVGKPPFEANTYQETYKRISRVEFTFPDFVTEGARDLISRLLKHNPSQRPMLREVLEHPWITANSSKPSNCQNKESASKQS
# [8] = target: T2, Transcription intermediary factor 1-alpha (Homo sapiens) (UniProt O15164)
# T2 sequence (whole entry): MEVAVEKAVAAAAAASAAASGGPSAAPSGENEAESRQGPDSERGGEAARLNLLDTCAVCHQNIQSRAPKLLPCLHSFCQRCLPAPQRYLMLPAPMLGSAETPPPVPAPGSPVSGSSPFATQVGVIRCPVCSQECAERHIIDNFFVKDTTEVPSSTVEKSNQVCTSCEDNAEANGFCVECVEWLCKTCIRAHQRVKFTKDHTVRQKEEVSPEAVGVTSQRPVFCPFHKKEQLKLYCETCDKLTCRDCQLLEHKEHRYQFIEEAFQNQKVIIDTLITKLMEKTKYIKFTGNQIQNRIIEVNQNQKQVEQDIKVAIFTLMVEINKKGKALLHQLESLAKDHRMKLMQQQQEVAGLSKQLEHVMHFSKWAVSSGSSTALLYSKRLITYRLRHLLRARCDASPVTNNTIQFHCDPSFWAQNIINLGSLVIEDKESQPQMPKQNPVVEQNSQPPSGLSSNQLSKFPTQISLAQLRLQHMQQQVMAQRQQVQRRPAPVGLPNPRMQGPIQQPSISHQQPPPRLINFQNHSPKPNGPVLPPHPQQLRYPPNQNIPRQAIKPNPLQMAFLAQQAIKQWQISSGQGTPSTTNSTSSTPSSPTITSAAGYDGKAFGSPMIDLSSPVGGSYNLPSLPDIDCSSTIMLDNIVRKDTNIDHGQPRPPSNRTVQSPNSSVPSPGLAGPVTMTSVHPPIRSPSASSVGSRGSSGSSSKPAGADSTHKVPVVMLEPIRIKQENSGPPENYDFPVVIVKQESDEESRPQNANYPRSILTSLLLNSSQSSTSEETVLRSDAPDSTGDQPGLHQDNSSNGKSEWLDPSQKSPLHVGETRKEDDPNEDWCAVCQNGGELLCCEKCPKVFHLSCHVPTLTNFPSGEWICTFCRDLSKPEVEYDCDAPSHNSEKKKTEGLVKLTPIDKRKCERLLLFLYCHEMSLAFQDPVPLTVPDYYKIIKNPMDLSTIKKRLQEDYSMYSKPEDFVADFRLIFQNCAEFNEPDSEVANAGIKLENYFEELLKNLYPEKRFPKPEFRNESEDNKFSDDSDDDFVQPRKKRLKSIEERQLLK
Compound,ΔTm [1] [°C],ΔTm [2] [°C],ΔTm [3] [°C],ΔTm [4] [°C],ΔTm [5] [°C],ΔTm [6] [°C],ΔTm [7] [°C],ΔTm [8] [°C]
COc1ccccc1[C@H]1[C@H](C(=O)O)[C@H](c2ccccc2OC)[C@H]1C(=O)Oc1cccc2ccccc12,0.47,-2.56,-0.65,-3.09,0,-0.07,-2.4,-2.09
CNCCC(Oc1ccccc1OC)c1ccccc1 (stereo not drawn),0.01,-1.45,-0.03,-0.42,-0.93,0.05,-1.7,0.03
CNC(=O)O[C@H]1COc2ccc(N3CCN(C4COC4)CC3)cc2[C@@H]1NC(=O)c1ccc(F)cc1,0.28,-1.16,-0.66,0.03,-0.56,-1.19,-1.61,-0.51
CCCCCCCCCCCCCC(=S)NCCCC[C@H](NC(=O)OCc1ccccc1)C(=O)Nc1ccccc1,0.75,2.49,1.43,0.13,0.6,0.45,-2.19,1.92
CC(C)(O)c1ccc(-c2nc3c(F)cc(F)cc3c(=O)[nH]2)cc1,1.34,-1.77,-0.55,1.05,-2.12,-4.92,-0.15,-1.14
Cc1cccc(N/N=C(\C(=O)c2cccs2)C(=O)C(F)(F)F)c1,0.48,-1.9,0.44,-0.01,-0.93,0.19,-1.9,-1.89
OC[C@H]1O[C@@H](c2ccc(Cl)c(Cc3ccc(O[C@H]4CCOC4)cc3)c2)[C@H](O)[C@@H](O)[C@@H]1O,0.58,-2.67,-0.08,-0.33,-0.36,0.5,-1.72,-0.73
Cn1cc(-c2ccncc2)c(-c2ccc(OCc3ccc4ccccc4n3)cc2)n1,0.66,-0.49,-0.35,1.79,0,0.13,2.06,0.65
CC(C)(C)OC(=O)NCCCCCN(CCc1ccccc1)C(=O)n1cc(-c2ccc(OC(F)(F)F)cc2)nn1,-0.13,-3.63,0.01,-1.51,-2.3,0.71,-2.16,0.4
Cc1ccc2[nH]c3c(c2c1)CCCC3C(N)=O (stereo not drawn),0.45,-2.26,0.06,-0.29,-0.37,0.52,-2.14,-1.11
O=C(COc1ccc(-c2oc3cc(O)c(C(=O)O)cc3c2C#Cc2cccc(Cl)c2)cc1)NC1CC1,0.23,-1.93,0.55,0.15,-0.41,-0.57,-0.11,-0.84
CC(c1cccc2ccccc12)n1cnc2c(=O)[nH]c(Cc3ccccc3)nc21 (stereo not drawn),0.22,-5.4,-0.82,0.84,-1,-0.16,-3.08,-1.81
NC(=S)c1cccc(-c2cn(C3CCN(S(=O)(=O)C(F)(F)F)CC3)c3cc(CNC(=O)C4CNC4)ccc23)c1,0.61,-0.14,1.5,-0.09,-0.8,0.28,-1.57,0
O=C(NCCCOc1ccc2[nH]c(=O)ccc2c1)N(C1CC1)[C@@H]1CCCC[C@H]1O,0.31,-0.85,-0.14,-0.05,-0.66,0.1,-2.39,0.02
O=[N+]([O-])c1c(Nc2cc(F)cc(Cl)c2)ccc2nonc12,0.44,-2.93,0.03,-0.44,-0.33,0.07,-2.49,-0.26
CC(C)c1cc(C(=O)N2Cc3ccc(CN4CCN(C)CC4)cc3C2)c(O)cc1O,1.01,-1.29,0.67,0.22,-0.43,-0.06,-0.12,-0.61
N[C@@H](CCNCc1ccc(Cl)cc1)C(=O)N1CCCCC1,0.49,-3.21,0,-0.34,-0.21,0.19,-2.45,0.39
C/C=C1\NC(=O)[C@H]2CSSCC/C=C/[C@H](CC(=O)N[C@H](C(C)C)C(=O)N2)OC(=O)[C@H](C(C)C)NC1=O,-1.22,-2.72,-0.96,-0.77,-0.05,-6.13,-0.48,0.22

Compound,ΔTm [1] [°C],ΔTm [2] [°C],ΔTm [3] [°C],ΔTm [4] [°C],ΔTm [5] [°C],ΔTm [6] [°C],ΔTm [7] [°C],ΔTm [8] [°C]
COC[C@@H]1CCCN1S(=O)(=O)c1ccc2c(c1)C(=O)C(=O)N2,0.35,-1.47,-0.41,0.01,-0.2,-0.37,-0.97,-0.89
CCCC[C@]1(CC)CS(=O)(=O)c2cc(CNC(CC(=O)O)CC(=O)O)c(OC)cc2[C@@H](c2ccccc2)N1,0.44,0.52,-0.44,-0.45,-0.88,0.14,-1.84,0.38
O=c1cc(-c2ccc(O)cc2)oc2c(CN3CCN(Cc4cccs4)CC3)c(O)cc(O)c12,2.39,-1.3,1.5,-0.79,2.99,-1.64,3.95,2.2
CCN(CC)CCCC[C@H](NC(=O)[C@H](CC(C)C)NC(=O)[C@H](C)NC(=O)[C@H](Cc1ccccc1)NC(=O)c1ccc(C(C)(C)C)cc1)C(=O)N[C@@H](CO)C(=O)OC ({Benzoyl(4-tBu)}-FAL[Lys(Et2)]S-OMe),0.51,-1.71,-0.26,0.5,-1.01,0.31,-1.22,-1.11
CC(=O)N1CCC(Nc2cc(C(=O)NC[C@H](O)CN3CCc4ccccc4C3)ncn2)CC1,0.44,-0.33,0.19,0.07,0.18,0.06,-0.79,-0.38
CC(=O)N[C@@H](CC(=O)O)C(=O)N[C@@H](CCC(=O)O)C(=O)N[C@H](C(=O)N[C@H](C=O)CC(=O)O)C(C)C,-0.28,-1.5,-0.58,-0.17,-0.28,-0.74,-1.77,-1.09
Nc1ncnc2c1nc(NCc1ccc(-c3ccccc3)cc1)n2[C@@H]1O[C@H](CO)[C@@H](O)[C@H]1O,1.36,-3.1,0.21,-0.22,-0.69,0.28,-1.41,-0.53
C[C@H](N)C(=O)N1C[C@H](CCCB(O)O)[C@](N)(C(=O)O)C1,0.03,-2.12,-0.11,-0.32,-0.3,0.12,-2.46,-0.11
N#Cc1cc2cc(CN3CCC(Nc4ncnc5sc(CC(F)(F)F)cc45)CC3)ccc2[nH]1,0.42,1.04,0.06,1.89,-0.5,0.61,-0.57,1.28
Cc1cc(C)c(-c2[nH]nc(C)c2C)cc1C(=O)N1CC(c2ccc(C#N)cc2)C1,1.06,-3.66,-0.16,-0.21,-0.42,0.26,-2.18,-0.05
CN1CC[C@@H](Oc2ccc(F)c(-c3nc4c(o3)C(=O)c3ccccc3C4=O)c2Cl)C1,0.09,0.99,0.38,-0.29,-0.09,0.24,-1.95,-0.66
COc1cc([C@@H]2Oc3c(O)cc([C@H]4Oc5cc(O)cc(O)c5C(=O)[C@@H]4O)cc3[C@H]2CO)ccc1O,0.61,-1.83,0.16,0.36,3.53,0.13,-1.74,1.87
CNC(=O)N1CCc2c(c(N3CCCc4cc(-c5cnn(C)c5)c(C(F)F)cc43)nn2C2CCOCC2)C1,0.09,1.4,0.2,0.34,-0.47,-0.36,-1.06,-2.05
CC(C)c1ccc(-c2cc(=O)c3ccccc3o2)cc1,1.37,-0.23,-0.03,0.58,0,0.37,-1.77,-0.62
Oc1nc(-c2ccc(C(F)(F)F)cc2)nc2c1CSCC2,0.58,-2.75,0.01,-0.13,0.44,0.11,-2.41,-0.56
NS(=O)(=O)c1cc(-c2nnn[nH]2)c(NCc2cccs2)cc1Cl,0.69,-1.05,1.03,0.19,1.34,0.84,-1.94,0
CCN(c1cc(-c2ccc(CN3CCOCC3)cc2)cc(C(=O)NCc2c(C)cc(C)[nH]c2=O)c1C)C1CCOCC1,0.22,-1.59,-0.42,0.03,0,-4.86,-1.94,-2.54
NS(=O)(=O)OC[C@H]1C[C@@H](Nc2ccnc3cc(-c4cccc(SC(F)(F)F)c4)nn23)[C@H](O)[C@@H]1O,1.49,1.04,0.04,0.4,-1.24,0.75,-1.12,1.39
